Screening results (PubChem BioAssay)
AMA1 RON2 block: disrupts binding of P. falciparum AMA1 to RON2; AlphaScreen AMA1-biotinylated RON2 peptide binding; Potency, µM (doses to about 58.2 µM), for the others: top-dose activity change, negative = inhibition, usual class: inhibitors; 0.2% of 360,000 active;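 further: 0% = vehicle wells and -100% = peptide control; nearly all actives have a fitted effect of over 45% in size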
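AMA1 (3D7) with his tag at 25 nM final met compounds first, then biotinylated RON2 peptide at 25 nM; detection used donor plus acceptor beads, 10 µg/mL apiece, read by AlphaScreen after 30 min at room temperature.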
Pf growth 96h: inhibits malaria parasite growth, 96 h. P. falciparum luciferase reporter growth, 96 h. 6.9% of 320,000 active. Potency, µM (series often up to 28.7 µM), for the others: at the top dose activity change, negative = inhibition, usual class: inhibitors. AID 504834
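Infected RBCs, 2% Hct / 0.05% parasitemia final; luciferase-reporter P. falciparum; cpd 96 h, 37 C, 5% CO2; luciferase detection reagent; luminescence.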
Pf growth 48h: P. falciparum growth inhibition at 48 hours (one generation). P. falciparum luciferase growth in erythrocytes, 48 h. Potency, µM (titrated, usually from 28.7 µM), for inactives: at the top dose activity change, negative = inhibition, usual class: inhibitors. 5.9% of 310,000 active. AID 504832
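Read-out is firefly luciferase luminescence from an integrated reporter in P. falciparum, so falling signal marks reduced parasite growth. Infected erythrocytes were at 2% hematocrit and 0.1% parasitemia (final) in Albumax-supplemented RPMI 1640.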
VACV Venus inh: vaccinia inhibition (Venus reporter) | 0.46% of 330,000 active | Potency, µM (highest dose often 36.5 µM), without a hit: at the top dose activity change, negative = inhibition, most hits filed as inhibitors | Vaccinia virus Venus reporter expression, fluorescence; calls by dose curve; tested in A549 cells; further: nearly all actives have a fitted effect of over 30% in size
VACV mCherry inh: inhibitors of vaccinia virus infection (mCherry reporter signal); Vaccinia virus mCherry reporter infection, fluorescence; 0.63% of 310,000 active; Potency, µM (highest dose often 36.5 µM), inactives show top-dose activity change, negative = inhibition, most hits filed as inhibitors; calls by dose curve; tested in A549 cells; further: nearly all actives have a fitted effect of over 35% in size
Starred values were filed as active, the others as inactive; i = inactive; u = inconclusive; x = not tested or not shown; [ ] = dose if it differs, or a comment. An excerpt weighted towards active compounds, which were near 8.7% of everything screened. Unless noted, the call rests on the fitted dose curve; in most records, active means well fitted curve in the direction sought with a large enough effect; inconclusive means small, poorly fitted or top-dose-only effect, or another doubt; inactive means no such curve, though single readings can be large; an effect the other way counts as inactive or inconclusive. Unless noted, on the % scale 0 is the no-effect control and ±100 the full control effect; potency means the concentration at half of the fitted maximal effect.

SMILES	AMA1 RON2 block	Pf growth 96h	Pf growth 48h	VACV Venus inh	VACV mCherry inh
O=C(O)c1ccc(N2C(=O)/C(=C/C=C/c3ccccc3)SC2=S)cc1	7%	33%	-62%[1.15 µM]	x	x
CNC(=O)C1CC(=O)N(CCc2ccccc2)C(=Nc2ccc(OC)cc2)S1 (stereo not given)	-1%	51%	u	-9%	0%
CC(NC(=O)c1ccc2c(c1)sc1nc(-c3ccc(F)cc3)cn12)C12CC3CC(CC(C3)C1)C2 (stereo not given)	x	x	x	-5%	-18%
Cc1ccccc1Nc1nc(N)nc(COC(=O)c2ccc3c(c2)OCCO3)n1	17%	x	x	-7%	i
COc1ccc(S(=O)(=O)N2CCN(C(=O)c3cc(-c4ccccc4OC)n[nH]3)CC2)cc1	10%	-2%	1.3µM*	x	x
N#C/C(=C\c1ccc(N2CCOCC2)o1)c1ccccc1	-11%	409%	10%	-5%	i
Cc1ccc(O)c(-c2cc(C(=O)NCc3ccncc3)[nH]n2)c1	56%	4.1µM*	2.9µM*	x	x
CSc1nc2nc(-c3ccccc3)cc(C(F)(F)F)n2n1	8%	1%	4.1µM*	-14%	x
Cc1c(C(=O)N(C)Cc2cscn2)sc2ncnc(NC[C@H]3CCc4ccccc4O3)c12	x	x	x	-3%	3%
CCOc1ccc(C2C(C(=O)Nc3ccc(C)cc3C)=C(C)Nc3c(C(=O)Nc4ccc(C)cc4)cnn32)cc1OC (stereo not given)	x	x	x	-9%	i
Cc1ccc(N2CCN(Cc3nnc(-c4ccc5c(c4)OCO5)o3)CC2)c(C)c1	x	x	x	-14%	-12%
Nc1c(C(=O)O)ccc2c1C(=O)c1ccccc1C2=O	-20%	21%	7%	226%	3%
COc1ccc(CNC(=O)Cn2c(=O)nc(-c3ccccc3F)c3cc(Cl)ccc32)cc1OC	x	x	x	-15%	i
COc1ccc(NC(=O)c2onc(C)c2Cl)cc1	19%	252%	124%	x	x
Cn1nc(C(F)(F)F)c(-c2cccc(C(F)(F)F)c2)c1NC(=O)c1ccco1	-8%	-20%	u	x	x
CSc1cccc(NC(=O)c2ccc3c(c2)CCCN3S(C)(=O)=O)c1	x	x	x	-18%	i
O=C1CC2(CCN(C(=O)C3CC(=O)N(c4ccccc4)C3)CC2)Oc2ccccc21 (stereo not given)	3%	9.3µM*	u	-10%	i
O=C(Nc1ccc(Cl)cc1)Nc1cccc(C(=O)O)c1	-1%	3.7µM*	-13%	-1%	-10%
CCOc1c(Br)ccc2c1sc1nc[nH]c(=O)c12	-5%	9.3µM*	-2%	u	x
COc1cccc(CN2C(=O)NC(C)(C3CCN(Cc4cnn(C)c4C)CC3)C2=O)c1OC (stereo not given)	x	x	x	-10%	i
Cc1[nH]c2ccc(OC(F)(F)F)cc2c1CCNCc1cccc([N+](=O)[O-])c1	u	156%	1.5µM*	-24%	u
COC(=O)c1sccc1NC(=O)Nc1ccccc1F	13%	9.3µM*	60%	-12%	i
Cc1ccc(S(=O)(=O)c2c(C)nn(C(C)(C)C)c2OC(=O)c2ccco2)cc1	-6%	6%	0%	u	x
COc1cccc(NC(=O)CN(C)C(=O)c2cn(-c3ccccc3)nc2-c2cccnc2)c1	5%	u	12µM*	-8%	-4%
COc1cccc(S(=O)(=O)NCc2ccc(C(=O)Nc3cccc(Cl)c3)cc2)c1	-2%	9.3µM*	x	u	x
SMILES	AMA1 RON2 block	Pf growth 96h	Pf growth 48h	VACV Venus inh	VACV mCherry inh
CN[C@@H]1C[C@@H](c2ccc(Cl)c(Cl)c2)c2ccccc21	x	13µM*	15µM*	x	x
O=C(NC1CCCC1)c1ccc2c(=O)n(Cc3ccccc3)c(SCc3ccccc3F)nc2c1	x	x	x	-9%	-16%
CCOC(=O)c1c(NC(C)=O)c2c3c(sc2n1Cc1nc(-c2ccccc2OCC)oc1C)CCCC3	x	x	x	-13%	-16%
Cc1ccc(NC(=O)c2cc(=O)c3ccccc3o2)cc1S(=O)(=O)N1CCCCC1	-13%	u	6.6µM*	-25%	u
COc1ccc(CN2CCCC(C(=O)Nc3cccc(-n4cccn4)c3)C2)cc1 (stereo not given)	-12%	-12%	u	x	x
Cc1nc(NCC2CCCO2)c2nnn(Cc3ccccc3)c2n1 (stereo not given)	-4%	-3%	0%	-11%	-12%
Cc1cccc(C(=O)O[C@@H]2[C@H](Cc3ccccc3)NS(=O)(=O)[C@H]3C[C@@H]4C=C[C@]23O4)c1	-20%	9.3µM*	u	-13%	-7%
C(=N\Nc1nncc2ccccc12)/c1ccccn1	97%	u	0.83µM*	u	10µM*
CC(C)(C)CN1C(N)=NC[C@H]1Cc1ccc(O)cc1	3%	4.7µM*	u	-2%	i
Cn1c(NC2CCCCC2)cc(=O)n(C)c1=O	1%	10µM*	u	-10%	-3%
Nc1c(C(=O)Nc2ccccc2Cl)c2ccccn2c1C(=O)c1ccccc1	x	x	x	4%	-8%
Cc1ccc(CNC(=O)CSc2nc3c(sc4ccccc43)c(=O)n2CCCC(=O)NCCO)cc1	x	x	x	-7%	-8%
CCN(CC)c1nc(N)c2c(N)nc3c(c2c1C#N)CC(c1ccccc1)O3 (stereo not given)	59%	x	2.3µM*	x	x
O=C(c1ccoc1)N1CCC2(CC1)Oc1ccc(F)cc1C(=O)C21CC(c2ccc(Cl)cc2)=NO1 (stereo not given)	-5%	-8%	u	-22%	i
COc1ccc(C2=NOC(Cn3nc(C(=O)NCC4CC4)cc3-c3ccccc3)C2)cc1 (stereo not given)	14%	9.3µM*	u	u	i
Cc1ccc2cc(CN(C(=O)c3cccnc3)C(C)C)c(=O)[nH]c2c1	-7%	u	12µM*	x	x
Cc1ccc(/C=C(\C#N)c2nn(-c3ccccc3)c(N)c2C#N)cc1	-7%	u	-18%	u	10µM*
Cc1cnc(C(=O)Nc2cccc3cccnc23)cn1	113%	4%	0.37µM*	u	u
CCc1nc(SCC(=O)N2CC(=O)Nc3ccccc32)c2c(C)c(C)sc2n1	11%	-145%	u	-14%	i
CCOC(=O)C1=NN(C(=O)COc2ccccc2)C(O)(c2ccc(Br)cc2)C1 (stereo not given)	77%	2.9µM*	20%	x	x
Cc1nc2ccccc2n1CC(O)Cn1c2ccccc2c2ccccc21 (stereo not given)	-1%	x	12µM*	x	x
Cc1cccc(NC(=O)c2ccccc2Br)n1	44%	12µM*	x	-3%	i
